Screening data: PubChem, National Center for Advancing Translational Sciences (NCATS)
A selection: hits, their analogues and other compounds. The true share with any hit is near 2.2%.
aSyn rescue: qHTS of alpha-syn Inhibitors. Yeast expressing alpha-synuclein, growth rescue, BacTiter-Glo, 24 h. Potency, µM (highest dose often 46.1 µM), for inactives: at the top dose growth rescue (activation), hits mostly activators. 0.14% of 370,000 active; also: % of control where 0% means no effect; nearly all actives have a fitted effect of over 65% in size
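Screening used galactose-induced yeast with toxic alpha-synuclein levels, exposed to compound for 24 hr at 30 deg C. Cell growth, read with BacTiter-Glo luminescence, gave the measured signal.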
Mito fusion act: qHTS Assay for Small Molecule Inhibitors of Mitochondrial Division or Activators of Mitochondrial Fusion | S. cerevisiae fusion-defective mutant growth rescue, CellTiterGlo 48 h | Potency, µM (doses to about 46.1 µM), for inactives: at the highest dose growth rescue (activation), actives largely listed as activators | 0.23% of 320,000 active | AID 485298, 2010; also: % of control where 0% means no effect; nearly all actives have a fitted effect of over 45% in size
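S. cerevisiae fusion-defective temperature-sensitive mutants (e.g. fzo1-1, mgm1-5) grown 48 h at 37C in YPEG (ethanol/glycerol non-fermentable) medium with 23 nl compound per well; growth rescue read as CellTiterGlo luminescence.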
FUS yeast rescue: qHTS for Suppressors of FUS Proteinopathy: Primary screen using FUS-linked yeast assay | S. cerevisiae FUS-expressing, growth rescue, OD600, 24 h | Potency, µM (highest dose often 76.6 µM), usual class: activators | 0.24% of 390,000 active | AID 1347120, 2019;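 also: plate controls were DMSO vehicle for no effect and reference control for full effect; nearly all actives have a fitted effect of over 55% in size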
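Yeast FUS proteinopathy model; galactose-induced FUS (2%), starting OD 0.005. Cpds in dilution series, 24hr, 30C, 99% humidity. Abs 600 nm growth. Pos ctrl CP55940 (top 92uM final); neg ctrl DMSO.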
TDP43 rescue: qHTS of TDP-43 Inhibitors. 1.8% of 410,000 active. TDP-43 expressing yeast growth rescue, BacTiter-Glo, 24 h. Potency, µM (highest dose often 46.1 µM), inactives show at the highest dose growth rescue (activation), actives largely listed as activators; also: % of control where 0% means no effect; nearly all actives have a fitted effect of over 50% in size
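Yeast cells expressing TDP-43 under galactose induction are exposed to compounds for 24 hr at 30 deg C. BacTiter-Glo luminescence measures growth, so protective compounds score as activators.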
Abeta rescue: qHTS for compounds that reverse cellular toxicity of Amyloid beta (A-beta) peptide in yeast: Primary Screen; 0.063% of 410,000 active; yeast expressing A-beta42, growth rescue, OD600, 48 h; response scale: 0% DMSO, 100% iron-clioquinol control; Potency, µM (doses to about 46.1 µM), usual class: activators; AID 1347071, 2019; also: nearly all actives have a fitted effect of over 55% in size
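Yeast growth medium received pinned compounds, then yeast cells expressing toxic A-beta were added; plates incubated at 30 C for 48 hr. Growth read as absorbance at 600 nm, normalized to DMSO and equimolar FeCl3 plus clioquinol controls.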
Numbers without * were called inactive; i = inactive; u = inconclusive; x = not tested or not shown; [ ] = dose if it differs, or a comment. Calls follow the shape of the dose curve; as a rule, active = well fitted curve in the direction sought with a large enough effect; inconclusive = small, poorly fitted or top-dose-only effect, or another doubt; inactive = no such curve, though single readings can be large; an effect the other way counts as inactive or inconclusive. Potency is read from the fitted curve at half-maximal effect.

SMILES	aSyn rescue	Mito fusion act	FUS yeast rescue	TDP43 rescue	Abeta rescue
Cc1cc(C(=O)C(=O)Nc2nncs2)c(C)n1-c1ccc(Cl)cc1	x	x	i	11.2µM*	i
O=C(NC1CCCC1)C(c1ccncc1)N(CCCN1CCOCC1)C(=O)c1ccc(-c2ccccc2)[nH]1 (stereo unspecified)	0.9%	0.8%	i	-7.2%	i
NC(=O)COC(=O)c1c2c(nc3ccccc13)CCCC2	0.1%	-4.9%	i	5.5%	i
O=S(=O)(c1ccc2ncccc2c1)N1CCN(c2nc(-c3cccs3)nc3ccccc23)CC1	-2.3%	x	x	x	x
NC[C@@H]1O[C@H](C23CC4CC(CC(C4)C2)C3)Cc2c1ccc(O)c2O	-0.2%	u	i	-27.3%	i
CCOc1ccccc1C(=O)Nc1ccc2nc(N3CCN(c4ncccn4)CC3)cc(C)c2c1	-14.6%	x	i	17.8µM*	i
CN(C)c1ccc(/C=C/c2c(Br)cnc3ccccc23)cc1	-6.8%	x	x	x	x
C=CCn1c(N)c(C(=O)Nc2ccc(C)c(C)c2)c2nc3ccccc3nc21	7.4%	0.6%	i	16.8%	i
O=C(Nc1nc(-c2ccc3c(c2)OCCO3)cs1)C1CCCC1	-20.1%	-10.4%	i	11.2µM*	i
CC(C)C(=O)NC(c1ccc(Cl)cc1Cl)c1ccc2cccnc2c1O (stereo unspecified)	u	5.0%	i	25.1µM*	i
COc1cc(/C=C2\SC(N3CCC(C)CC3)=NC2=O)ccc1O	-9.8%	-15.6%	i	11.2µM*	i
COc1ccc(-c2coc3c(C(=O)Nc4ccc(OC)nc4)cccc23)c(C)c1	-17.1%	x	i	35.5µM*	i
COc1ccc(Br)cc1Cn1nnc(C(=O)Nc2cccc(SC)c2)c1N	x	x	i	17.0%	i
CCOC(=O)c1[nH]c(C)c(CCC(=O)NCc2ccc(N(C)C)cc2)c1C	x	x	i	-1.2%[9.22 µM]	i
COc1ccccc1N1CCN(C(=O)c2ccncc2)CC1	0.5%	-0.5%	i	-9.9%	i
Cc1nc2ccccc2nc1OCc1cccc(Cl)c1	4.7%	8.0%	i	12.6µM*	i
COc1ccc([N+](=O)[O-])cc1NC(=O)C(C)OC(=O)Cc1ccc(OC)c(OC)c1 (stereo unspecified)	6.8%	x	x	u	i
CCc1ccc(CNC(=O)CCc2c(C)nn(-c3ccc(N4CCCCC4)nn3)c2C)cc1	x	x	i	0.0%	i
O=C(NCCc1ccc(Cl)cc1)c1c2c(nc3ccccc13)C(=O)N(C1CCCCC1)C2	x	x	i	9.2%	i
COc1ccc(NC(=O)N2CCN(S(=O)(=O)c3ccc4c(ccn4C)c3)CC2)c(OC)c1	1.7%	x	12.6µM*	0.0%	i
CCc1ccc2occ(CC(=O)Nc3c(C(=O)c4ccccc4)oc4ccccc34)c2c1	x	x	i	10.7%	i
CC(C)(C)c1csc(NC(=O)c2ccc(Cl)s2)n1	-35.4%	16.9%	i	u	i
COc1ccc(OC)c(NC(=O)c2csc(Cl)c2OC)c1	5.6%	10µM*	u	20µM*	i
CC1CN(C(=O)c2cccc(COc3ccccc3Cl)c2)CC(C)O1 (stereo unspecified)	1.1%	-4.1%	i	-21.2%[0.397 µM]	i
Cc1nc(CS(=O)(=O)c2ccccc2)cc(Sc2ccc(Cl)cc2Cl)n1	8.8%	u	i	12.6µM*	i
SMILES	aSyn rescue	Mito fusion act	FUS yeast rescue	TDP43 rescue	Abeta rescue
Cc1ccc(NC(=O)COc2ccccc2C#N)cc1S(=O)(=O)N1CCCCCC1	-0.1%[1.84 µM]	29.5%	i	28.2µM*	i
Cc1cccc(N2CC(C(=O)Nc3nnc(SCC(=O)N4CCOCC4)s3)CC2=O)c1 (stereo unspecified)	-9.6%	0.8%	17.8µM*	-10.7%	i
O/N=C\c1ccc(-c2ccccc2)o1	-5.9%	9.4%	x	8.91µM*	i
COC(=O)NNC(=O)c1ccc(C)c(Br)c1	2.4%	-27.7%	x	20µM*	u
Cc1ccccc1-c1cc2nc(NCc3cccnc3)n(C)c(=O)c2s1	-1.4%	x	i	1.9%	i
NS(=O)(=O)c1ccc(CCNc2nc3c(-c4cccc(F)c4)nnn3c3ccc(Cl)cc23)cc1	x	x	i	-9.0%	i
Cc1ccc(NC(=O)N2CCC(CN3CCCCCC3)CC2)c(Cl)c1	x	x	i	15.5%	i
COc1cccc(-c2noc(-c3cccnc3)n2)c1	-7.4%	-0.2%	i	18.9%	i
COCC(=O)N1c2nc(-c3ccco3)nn2C2(CCCCC2)[C@@H]2CCCC[C@@H]21	x	x	i	15.4%	i
COc1ccc(S(=O)(=O)N(CC(=O)Nc2cccc(C(F)(F)F)c2)c2ccc(C)cc2)cc1	x	x	u	27.4%	i
Cc1cc(C)n(-c2nc3cc(Cl)ccc3nc2Nc2ccc(CC(=O)O)cc2)n1	x	x	i	13.1%	i
Cc1cccc(Cn2c(CNS(=O)(=O)c3ccc(C(C)C)cc3)nc3cccnc32)c1	x	x	i	8.5%	i
COC(=O)[C@@]12CCCN1[C@H](c1ccc(-c3cccc(Cl)c3)c(OC)c1)[C@H]1C(=O)N(C)C(=O)[C@H]12	-1.3%	18.4%	u	0.5%	i
CC(C)Oc1ccc(S(=O)(=O)N2CCCCC2)cc1NC(=O)C1=COCCO1	5.2%	8.5%	i	10.6%	i
COC(=O)[C@]12C[C@H](CC(=O)N3CCOCC3)C(=O)N(Cc3cccc4ccccc34)C1=C[C@H](C(C)(C)C)O[C@@H]2C	x	x	22.4µM*	x	x
Cc1onc(-c2c(Cl)cccc2Cl)c1C(O)c1ccccc1 (stereo unspecified)	28.2%	6.5%	i	11.2µM*	i
COc1ccc(C(C#N)c2ccc(Cl)nn2)cc1 (stereo unspecified)	-8.0%	-5.3%	i	22.9%	i
c1csc(Cn2c(-c3cccs3)nc3ccccc32)c1	-15.7%	8.3%	i	12.6µM*	i
CCOC(=O)C1CCN(C(c2cc3c(C)ccc(C)c3[nH]c2=O)c2nnnn2C2CCCCC2)CC1 (stereo unspecified)	9.8%	3.4%	i	-37.8%	i
CC(=O)c1ccccc1OCCn1nnc(-c2ccc(C)cc2)n1	12.2%	20.5%	i	25.1µM*	i
O=C(NC1CCSc2ccccc21)c1cccc(Cl)c1 (stereo unspecified)	4.4%	2.1%	i	5.62µM*	i
